For seven molecules, growth results are on record in PubChem BioAssay (NCI).

Test in all cases: NCI-60 one-dose screen, 48 h (100 = growth as untreated, 0 = no growth, -100 = all killed)
Common to all, as to settings: 10 µM unless noted

In assay [1] the test system is NCI-H23 lung.
The subject of assay [2] is NCI-H226 lung.
Assay [3] has as its system NCI-H322M lung.
Assay [4] concerns HOP-62 NSCLC.
Assay [5] has as its system NCI-H460 lung.
Assay [6] deals with HOP-92 NSCLC.
In assay [7] the test system is NCI-H522 lung.
In assay [8] the test system is A549/ATCC NSCLC.
In assay [9] the test system is 786-0 renal.
Assay [10] has as its system COLO 205 colon.
Assay [11] has as its system DU-145 prostate.
The test system of assay [12] is K-562 leukemia.
The test system of assay [13] is MALME-3M melanoma.
Assay [14] relates to MDA-MB-231 breast.
Assay [15] deals with RXF 393 renal.
In assay [16] the test system is SF-268 CNS.
The subject of assay [17] is SF-295 CNS.
Assay [18] deals with SF-539 CNS.
Assay [19] concerns UACC-257 melanoma.
Assay [20] concerns M14 melanoma.

Compounds without any hit were thinned out: in the full panel of roughly 83,000, 20% have a hit.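 Negative percent growth values reflect cell death: -40 means 40% of the cells present at the start died, and -100 means all died.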 Unmarked numbers belong to inactive results. Calls of active or inactive are those of the source. Rule for the calls: active = growth percent below 10; inactive = the rest.

For the molecule `Cc1nc(Nc2n[nH]c3c2CN(C(=O)N[C@H](CN(C)C)c2ccccc2)C3(C)C)c2sccc2n1`, the growth in assay [1] was -22.8% (active); in assay [2], -25.2% (active); in [3], -19.1% (active); in assay [4], -46.5% (active); in assay [5], -42.8% (active); in assay [6], -62.4% (active). The growth in [7] was -45% (active); in assay [8], 0.0643% (active); in [9] it was -15% (active); in assay [10] it was -88.6% (active); in assay [11] it was 6.06% (active); in assay [12], 4.69% (active). In addition, the growth in assay [13] is -71.4% (active); in assay [14] it was -29.1% (active); in assay [15], -77.3% (active); in assay [16] it was -18.4% (active); in assay [17] it was -3.9% (active); in assay [18], -54.8% (active). Moreover, the growth in [19] is -54.6% (active); in assay [20] it was -54.8% (active).
For the molecule `CC(=O)c1cnc2ccc(-c3cc(Cl)c(O)c(Cl)c3)nc2c1NC1CCC(CN(C)C)CC1` (stereo not drawn), the growth in [1] is -54.3% [2.5 µM] (active); in [2], -16.3% [2.5 µM] (active); in assay [3] it was -37.7% [2.5 µM] (active); in [4], -34.4% [2.5 µM] (active); in assay [5] it was -51.8% [2.5 µM] (active); in [6], -20.3% [2.5 µM] (active). Also, the growth in [7] is -75.5% [2.5 µM] (active); in [8], -8.85% [2.5 µM] (active); in assay [9], -48.3% [2.5 µM] (active); in assay [10], -94.2% [2.5 µM] (active); in [11], -5.67% [2.5 µM] (active); in assay [12] it was 6.35% [2.5 µM] (active). The growth is -75.7% [2.5 µM] (active) in assay [13]; -7.07% [2.5 µM] (active) in [14]; -75.1% [2.5 µM] (active) in [15]; -24.1% [2.5 µM] (active) in assay [16]; -19.2% [2.5 µM] (active) in [17]; -89% [2.5 µM] (active) in [18]. Further, the results for the growth in [19] and in assay [20] were -26.4% [2.5 µM] (active) and -58.4% [2.5 µM] (active), respectively.
For `CC(=O)C1=C(C)NC(SCc2nnc(-c3ccc(C)cc3)o2)=NC1c1ccc(F)cc1` (stereo not drawn), the growth in assay [1] was 95.2%; in assay [2], 89.6%; in [3], 92.8%; in assay [4], 95.2%; in [5], 106%; in assay [6], 96.4%. Moreover, the growth in assay [7] is 85.9%; in assay [8] it was 91.2%; in [9] it was 84.6%; in [10], 115%; in [11], 107%; in assay [12], 100%. Further, the growth is 98% in assay [13]; 93.6% in assay [14]; 103% in assay [15]; 111% in assay [16]; 108% in [17]; 93.4% in [18]. The growth in [19] is 111%; in assay [20], 96%.
Take `O=C1C=CC2(NN=C(c3ccccc3)N2c2ccc(Cl)cc2)c2cccc(O)c21` (stereo not drawn): the growth is 13.6% in [1]; 60.5% in assay [2]; 89.5% in assay [3]; 26.5% in [4]; 64.3% in [5]; 125% in assay [6]. Further, the growth in assay [7] was 51.1%; in assay [8], 22.3%; in [9], 93.4%; in assay [10] it was 94.5%; in [11] it was 51.9%; in assay [12] it was 25.5%. Also, the growth in assay [13] was 38.8%; in assay [14], 77.4%; in [15] it was 119%; in assay [16], 57.3%; in assay [17] it was 27.8%; in [18] it was 26.6%. The growth in assay [19] is 5.85% (active); in assay [20] it was 28.9%.
In the case of `Cc1cc2c(-c3nc4ccccn4c3NC3CCCCC3)c(O)c(O)cc2c(O)c1-c1c(C)cc2c(-c3nc4ccccn4c3NC3CCCCC3)c(O)c(O)cc2c1O`, the growth was 30.7% in [1]; 53.6% in [2]; 54.9% in assay [3]; 26% in assay [4]; 19.2% in assay [5]; -3.03% (active) in assay [6]. For the same molecule, the growth in assay [7] was 15.1%; in assay [8] it was 22.8%; in assay [9] it was 72.4%; in [10], 14.8%; in [11] it was 32.3%; in assay [12], 10.2%. The growth in assay [13] is 42.5%; in assay [14] it was 26.5%; in [15], 39%; in [16], 38.2%; in assay [17] it was 16.6%; in [18], 16.9%. For the same molecule, the growth in [20] is 16.5%.
For the molecule `Cc1cc2c(-c3nc4ccccn4c3N)c(O)c(O)cc2c(O)c1-c1c(C)cc2c(-c3nc4ccccn4c3N)c(O)c(O)cc2c1O`, the growth in [1] is 9.67% (active); in assay [2], 26%; in assay [3] it was 29.3%; in assay [4] it was 11.3%; in assay [5] it was 7% (active); in [6] it was -8.82% (active). Besides, the growth in assay [7] was -3.16% (active); in assay [8], 16.4%; in assay [9], 32.4%; in [10], -48.5% (active); in assay [11], 26%; in assay [12], 14.6%. Also, the growth in assay [13] was -0.749% (active); in assay [14], 13.6%; in [15], 25.3%; in assay [16], 20.4%; in assay [17] it was 2.67% (active); in assay [18], 14.9%. The growth in [20] was 25.1%.
For `COCCOc1cnc2ccn([C@H](C)c3nnc4c(F)cc(-c5cnn(C)c5)cn34)c(=O)c2c1`, the growth in assay [1] was 51.1%; in assay [2] it was 68.8%; in assay [3], 59.2%; in assay [4], 89.2%; in assay [5], 75.6%; in assay [6], 85.3%. The growth in [7] was 87.7%; in [8], 65.7%; in assay [9] it was 108%; in assay [10] it was 106%; in assay [11], 91.2%; in assay [12], 96.8%. Besides, the growth in assay [13] is 9.06% (active); in assay [14] it was 63.9%; in assay [15], 81.2%; in assay [16], 85.9%; in assay [17], 67.4%; in [18], 99.1%. For the same molecule, the values for the growth in assay [19] and in [20] were 69.1% and 91.6%, respectively.
